Our source for the binding signal values is paper PMC11006913.

Assay in all cases: PBM; 200 nM protein, PBS
Holding throughout (settings): dsDNA, one strand shown

For test [1], the target named is HOXB9 (Homo sapiens, UniProt P17482 171-250, T197M).
Test [2] deals with HOXB9 (Homo sapiens, UniProt P17482 171-250).
Test [3] has as its target HOXB9 (Homo sapiens, UniProt P17482 171-250, R186Q).
The next test deals with T1, SIX6 (Homo sapiens, UniProt O95475 114-200, L167I).
T1 sequence: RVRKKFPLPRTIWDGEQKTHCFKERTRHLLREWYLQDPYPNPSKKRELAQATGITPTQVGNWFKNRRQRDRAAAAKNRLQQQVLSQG

Sequence of HOXB9 (Homo sapiens, UniProt P17482 171-250) (P17482 171-250): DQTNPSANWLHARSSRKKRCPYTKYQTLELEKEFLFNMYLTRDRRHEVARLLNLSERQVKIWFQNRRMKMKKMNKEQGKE
Sequence of HOXB9 (Homo sapiens, UniProt P17482 171-250, T197M) (P17482 171-250 T197M): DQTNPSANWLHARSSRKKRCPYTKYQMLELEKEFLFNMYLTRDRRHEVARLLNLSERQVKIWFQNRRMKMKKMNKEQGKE
Sequence of HOXB9 (Homo sapiens, UniProt P17482 171-250, R186Q) (P17482 171-250 R186Q): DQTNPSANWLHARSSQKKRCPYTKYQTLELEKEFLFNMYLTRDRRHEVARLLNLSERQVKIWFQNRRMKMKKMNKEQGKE

As to CTTGGCGC, the binding signal in the test with HOXB9 [1] is 8.47 upbm affinity estimate (log intensity, higher = more binding, comparable within an allelic series); with HOXB9 [2] it was 8.24 upbm affinity estimate (log intensity, higher = more binding, comparable within an allelic series); in the test with HOXB9 [3] it was 8.21 upbm affinity estimate (log intensity, higher = more binding, comparable within an allelic series).

On to GCACCGCC, for which the binding signal with HOXB9 [1] is 8.24 upbm affinity estimate (log intensity, higher = more binding, comparable within an allelic series); in the test with HOXB9 [2], 8.35 upbm affinity estimate (log intensity, higher = more binding, comparable within an allelic series); in the test with HOXB9 [3], 8.25 upbm affinity estimate (log intensity, higher = more binding, comparable within an allelic series).

CCTTCGCG: the binding signal with HOXB9 [1] is 8.71 upbm affinity estimate (log intensity, higher = more binding, comparable within an allelic series); with HOXB9 [2] it was 8.45 upbm affinity estimate (log intensity, higher = more binding, comparable within an allelic series); in the test with HOXB9 [3], 8.78 upbm affinity estimate (log intensity, higher = more binding, comparable within an allelic series).

As for GCAGCCCC, the binding signal in the test with HOXB9 [1] was 8.47 upbm affinity estimate (log intensity, higher = more binding, comparable within an allelic series); with HOXB9 [2], 8.43 upbm affinity estimate (log intensity, higher = more binding, comparable within an allelic series); in the test with HOXB9 [3], 8.5 upbm affinity estimate (log intensity, higher = more binding, comparable within an allelic series).

ACACCCAG: the binding signal was 8.69 upbm affinity estimate (log intensity, higher = more binding, comparable within an allelic series) with HOXB9 [1]; 8.47 upbm affinity estimate (log intensity, higher = more binding, comparable within an allelic series) with HOXB9 [2]; 8.52 upbm affinity estimate (log intensity, higher = more binding, comparable within an allelic series) with HOXB9 [3].

As to GTGGCGGA, the binding signal with HOXB9 [1] was 8.44 upbm affinity estimate (log intensity, higher = more binding, comparable within an allelic series); in the test with HOXB9 [2], 8.58 upbm affinity estimate (log intensity, higher = more binding, comparable within an allelic series); in the test with HOXB9 [3], 8.61 upbm affinity estimate (log intensity, higher = more binding, comparable within an allelic series).

Regarding GCCTCCGC, the binding signal with HOXB9 [1] was 8.43 upbm affinity estimate (log intensity, higher = more binding, comparable within an allelic series); with HOXB9 [2], 8.05 upbm affinity estimate (log intensity, higher = more binding, comparable within an allelic series); with HOXB9 [3] it was 8.16 upbm affinity estimate (log intensity, higher = more binding, comparable within an allelic series).

With AGCGCGCC, the binding signal is 8.57 upbm affinity estimate (log intensity, higher = more binding, comparable within an allelic series) in the test with HOXB9 [1]; 8.53 upbm affinity estimate (log intensity, higher = more binding, comparable within an allelic series) with HOXB9 [2]; 8.54 upbm affinity estimate (log intensity, higher = more binding, comparable within an allelic series) with HOXB9 [3].

For AAGCCACC, the binding signal is 8.58 upbm affinity estimate (log intensity, higher = more binding, comparable within an allelic series) in the test with HOXB9 [1]; 8.55 upbm affinity estimate (log intensity, higher = more binding, comparable within an allelic series) in the test with HOXB9 [2]; 8.63 upbm affinity estimate (log intensity, higher = more binding, comparable within an allelic series) with HOXB9 [3].

With GTCCGGCA, the binding signal with HOXB9 [1] is 8.68 upbm affinity estimate (log intensity, higher = more binding, comparable within an allelic series); with HOXB9 [2], 8.51 upbm affinity estimate (log intensity, higher = more binding, comparable within an allelic series); in the test with HOXB9 [3], 8.52 upbm affinity estimate (log intensity, higher = more binding, comparable within an allelic series).

Take CAGGGGCC: the binding signal is 8.21 upbm affinity estimate (log intensity, higher = more binding, comparable within an allelic series) with HOXB9 [1]; 8.25 upbm affinity estimate (log intensity, higher = more binding, comparable within an allelic series) with HOXB9 [2]; 8.25 upbm affinity estimate (log intensity, higher = more binding, comparable within an allelic series) in the test with HOXB9 [3].

As to CGCCGGGA, the binding signal was 8.5 upbm affinity estimate (log intensity, higher = more binding, comparable within an allelic series) with HOXB9 [1]; 8.44 upbm affinity estimate (log intensity, higher = more binding, comparable within an allelic series) with HOXB9 [2]; 8.47 upbm affinity estimate (log intensity, higher = more binding, comparable within an allelic series) with HOXB9 [3].

Regarding CCAGACCG, the binding signal with HOXB9 [1] was 8.54 upbm affinity estimate (log intensity, higher = more binding, comparable within an allelic series); in the test with HOXB9 [2], 8.51 upbm affinity estimate (log intensity, higher = more binding, comparable within an allelic series); in the test with HOXB9 [3], 8.43 upbm affinity estimate (log intensity, higher = more binding, comparable within an allelic series).

With CCTGCGGC, the binding signal with HOXB9 [1] is 8.26 upbm affinity estimate (log intensity, higher = more binding, comparable within an allelic series); with HOXB9 [2], 8.14 upbm affinity estimate (log intensity, higher = more binding, comparable within an allelic series); with HOXB9 [3] it was 8.19 upbm affinity estimate (log intensity, higher = more binding, comparable within an allelic series).

Turning to GAAGCGGC, the binding signal is 8.49 upbm affinity estimate (log intensity, higher = more binding, comparable within an allelic series) in the test with HOXB9 [1]; 8.36 upbm affinity estimate (log intensity, higher = more binding, comparable within an allelic series) with HOXB9 [2]; 8.37 upbm affinity estimate (log intensity, higher = more binding, comparable within an allelic series) with HOXB9 [3].

With ACCGGCCT, the binding signal with HOXB9 [1] was 8.37 upbm affinity estimate (log intensity, higher = more binding, comparable within an allelic series); with HOXB9 [2], 8.52 upbm affinity estimate (log intensity, higher = more binding, comparable within an allelic series); with HOXB9 [3], 8.47 upbm affinity estimate (log intensity, higher = more binding, comparable within an allelic series).

With GGTTCGGA, the binding signal in the test with HOXB9 [1] was 8.66 upbm affinity estimate (log intensity, higher = more binding, comparable within an allelic series); with HOXB9 [2], 8.54 upbm affinity estimate (log intensity, higher = more binding, comparable within an allelic series); with HOXB9 [3], 8.53 upbm affinity estimate (log intensity, higher = more binding, comparable within an allelic series).

For GGCGCAGA, the binding signal was 8.52 upbm affinity estimate (log intensity, higher = more binding, comparable within an allelic series) with HOXB9 [1]; 8.62 upbm affinity estimate (log intensity, higher = more binding, comparable within an allelic series) with HOXB9 [2]; 8.63 upbm affinity estimate (log intensity, higher = more binding, comparable within an allelic series) with HOXB9 [3].

AGGGCGTG: the binding signal with HOXB9 [1] was 8.57 upbm affinity estimate (log intensity, higher = more binding, comparable within an allelic series); in the test with HOXB9 [2], 8.4 upbm affinity estimate (log intensity, higher = more binding, comparable within an allelic series); with HOXB9 [3], 8.53 upbm affinity estimate (log intensity, higher = more binding, comparable within an allelic series).

Take CGTCCGAC: the binding signal is 8.56 upbm affinity estimate (log intensity, higher = more binding, comparable within an allelic series) with HOXB9 [1]; 8.39 upbm affinity estimate (log intensity, higher = more binding, comparable within an allelic series) in the test with HOXB9 [2]; 8.45 upbm affinity estimate (log intensity, higher = more binding, comparable within an allelic series) in the test with HOXB9 [3].

Consider ATGGTGTC, for which the binding signal with SIX6 is 9.97 upbm affinity estimate (log intensity, higher = more binding, comparable within an allelic series).

As for ACCGGCCA, the binding signal with HOXB9 [1] was 8.45 upbm affinity estimate (log intensity, higher = more binding, comparable within an allelic series); with HOXB9 [2], 8.55 upbm affinity estimate (log intensity, higher = more binding, comparable within an allelic series); in the test with HOXB9 [3] it was 8.63 upbm affinity estimate (log intensity, higher = more binding, comparable within an allelic series).

Regarding GGAACCCC, the binding signal in the test with HOXB9 [1] was 8.42 upbm affinity estimate (log intensity, higher = more binding, comparable within an allelic series); with HOXB9 [2], 8.48 upbm affinity estimate (log intensity, higher = more binding, comparable within an allelic series); with HOXB9 [3] it was 8.46 upbm affinity estimate (log intensity, higher = more binding, comparable within an allelic series).

CCCCTCGA: the binding signal with HOXB9 [1] was 8.73 upbm affinity estimate (log intensity, higher = more binding, comparable within an allelic series); with HOXB9 [2] it was 8.55 upbm affinity estimate (log intensity, higher = more binding, comparable within an allelic series); with HOXB9 [3], 8.57 upbm affinity estimate (log intensity, higher = more binding, comparable within an allelic series).

With GACTGACC, the binding signal in the test with HOXB9 [1] is 8.57 upbm affinity estimate (log intensity, higher = more binding, comparable within an allelic series); with HOXB9 [2], 8.7 upbm affinity estimate (log intensity, higher = more binding, comparable within an allelic series); with HOXB9 [3] it was 8.7 upbm affinity estimate (log intensity, higher = more binding, comparable within an allelic series).
